Source: PubChem BioAssay
Sampled rows, rich in hits. Any-hit rate of the full collection: about 2.7%.
rCAG RNA binder – binders of r(CAG) RNA repeats, primary screen, biochemical, fluorescence. AID 651821, 2012. 370,000 compounds, 1.3% hits. r(CAG) RNA repeat, TO-PRO-1 dye displacement fluorescence. inhibition, % at 3 µM;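 active = inhibition above the plate cutoff, the mean of all test compounds on that plate plus 3 SD, cut at about 35% in these data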;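 also: 0% = DMSO alone and 100% = 100 µM mitoxantrone as full dye displacement; higher means more dye released from RNA so lower well fluorescence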
MsrA act – bovine MsrA enzyme activators, primary screen, biochemical, absorbance, HTS. Methionine sulfoxide reductase A (Bos taurus). purified bovine MsrA, absorbance read-out. activation, % at 10.6 µM. 360,000 compounds, 0.3% hits; in the data active = activation above about 7.5%;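 also: 0% = vehicle and 100% = reference activator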
NadD inh – inhibitors of S. aureus NadD, primary screen, biochemical, colorimetric, uHTS; inhibition, % at 20 µM; AID 602399, 2012; 360,000 compounds, 0.78% hits; purified NadD enzyme, colorimetric absorbance read-out; Nicotinate-nucleotide adenylyltransferase NadD (Staphylococcus aureus N315); in the data active = inhibition above about 26%
MsrA inhibitor – bovine MsrA enzyme inhibitors, primary screen, biochemical, absorbance, HTS. AID 651718, 2012. purified bovine MsrA, absorbance read-out. 360,000 compounds, 0.75% hits. Methionine sulfoxide reductase A (Bos taurus). inhibition, % at 15.5 µM; in the data active = inhibition above about 4.5%;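 also: 0% = vehicle wells with enzyme and 100% = reference inhibitor wells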
Starred values were filed as active, the others as inactive; nt = not tested or not shown.

SMILES	rCAG RNA binder	MsrA act	NadD inh	MsrA inhibitor
Cc1ccc(NC(=O)CC2SC(=O)N(c3ccccc3)C2=O)cc1 (centres undefined)	37*	-3	-6	0
O=C(Nc1cccc(C(F)(F)F)c1)c1csc(COCCO)n1	0	-5	1	0
O=C(NCCCN1CCOCC1)C(=O)NCC1OCCCN1S(=O)(=O)c1cc(F)ccc1F (centres undefined)	-5	-1	2	0
Cn1cccc1-c1nc2ccc(NC(=O)c3ccco3)cc2[nH]1	6	-1	0	7.3*
CCN(CC)S(=O)(=O)c1ccc(NS(=O)(=O)c2ccc3oc(=O)[nH]c3c2)cc1	8	-3	-1	0
Cc1noc(NS(=O)(=O)c2ccc(NC(=O)CSc3nnc(-c4ccccc4)n3C3CCCCC3)cc2)c1C	63*	-3	20	-1
CN(C)S(=O)(=O)c1ccc(N2CCCC2)c(C(=O)OCC(=O)N2CCN(c3ccccc3)CC2)c1	-3	-8	-2	0
Fc1ccc(NC(=S)Nc2cccnc2)c(F)c1F	-1	-1	0	0
COC(=O)c1ccccc1NC1=C/C(=N\S(=O)(=O)c2ccc(C(=O)O)cc2)c2ccccc2C1=O	nt	-3	47*	nt
C#CCN1C=CC(=O)[C@@H](OC(=O)Nc2ccc(Cl)cc2)[C@H]1c1ccccc1Br	11	0	6	1
CCOC(=O)C1CCN(c2nc(N)c3c(N)nc(SCC(=O)O)cc3c2C#N)CC1	35*	2	12	2
Cc1ccc(-c2nn(-c3ccccc3)cc2/C=C2\SC(=S)N(CC(=O)O)C2=O)cc1	18	-3	41*	3
CC1(C)C(/C=C/C=C/C=C/C=C2\N(CCCCS(=O)(=O)O)c3ccc4ccccc4c3C2(C)C)=[N+](CCCCS(=O)(=O)[O-])c2ccc3ccccc3c21	nt	-8	67*	nt
COc1ccc(OC)c(NC(=O)CSc2nc3[nH]c(=O)[nH]c(=O)c3s2)c1	37*	-8	11	2
CCOC(=O)c1ccc2c(c1)nc(SCC(=O)c1ccco1)n2CC	1	-2	-2	0
COc1ccc(Cl)cc1NC(=O)COC(=O)c1cc(NS(=O)(=O)c2cccs2)ccc1O	30	-2	33*	1
COc1ccc(S(=O)(=O)N2CCOCC2)cc1NC(=O)CN1C(=O)NC2(CCC(C)CC2)C1=O (centres undefined)	6	-5	1	3
CCc1ccc(C(O)c2ncc(-c3ccccc3OC)[nH]2)cc1 (centres undefined)	1	5	-5	0
CC(C)C#Cc1ccc2c(c1)O[C@@H](CN(C)S(=O)(=O)c1cn(C)cn1)[C@@H](C)CN([C@H](C)CO)S2(=O)=O	1	2	4	-1
O=C1NC(=Nc2ccccc2)S/C1=C\c1cccn1-c1ccccc1	13	1	38*	0
C/C(=N\NC(=S)NC(C)C)c1ccccc1OC(F)F	-4	-3	-2	-1
O=C(c1cc(C2CCCCN2S(=O)(=O)c2cccs2)on1)N1CCOCC1 (centres undefined)	0	-1	4	0
O=C(COc1cccc(Cl)c1)N/N=C\c1cc2ccccc2nc1Cl	0	-5	6	1
O=C(ONc1ccc(N=NC(=O)c2ccccc2O)cc1)c1ccccc1	10	-4	3	0
NC(=S)n1[nH]c(-c2ccc([N+](=O)[O-])cc2)c(N=Nc2cccc([N+](=O)[O-])c2)c1=O	21	-3	77*	0
SMILES	rCAG RNA binder	MsrA act	NadD inh	MsrA inhibitor
Cc1cc(NS(=O)(=O)c2ccc(NC(=S)NC(=O)c3cccnc3)cc2)no1	15	-3	2	2
O=C(O)CCCCCN1C(=O)/C(=C\c2cn(-c3ccccc3)nc2-c2cccs2)SC1=S	20	-3	32*	1
CCN1CCN(CC(O)COC(C)C)CC1 (centres undefined)	1	15*	-3	-1
Cc1ccc(-c2cc(C(=O)N/N=C/C=C/c3ccccc3)n[nH]2)s1	13	-7	19	4.6*
Cc1ccccc1CN(c1ccc(C(=O)N2CCN(C)CC2)cc1)S(C)(=O)=O	-4	1	8	0
CCC(C)C(NC(=O)C(C)NC(=O)CNC(=O)OC(C)(C)C)C(N)=O (centres undefined)	-1	-14	-1	0
Cc1ccc(NCC(=O)Nc2cccc(F)c2)cc1S(=O)(=O)N1CCCCCC1	1	-4	-6	1
O=c1oc2ccc3ccccc3c2cc1-c1nc2ccccc2o1	17	0	1	2
O=C1N/C(=N\N=C\c2ccco2)SC1Cc1ccccc1[N+](=O)[O-] (centres undefined)	11	-5	2	4.6*
O=[N+]([O-])c1ccc(/C=N/NC2=NS(=O)(=O)c3ccccc32)cc1	2	-4	-2	2
COCCNC(=O)c1csc2c1CCCC2	5	12*	0	-1
CCN1CCN(c2cc(N3CCN(C(=O)c4ccco4)CC3)c3c4c(onc24)-c2ccccc2C3=O)CC1	nt	-5	45*	nt
O=C1N=C(N2CCN(c3cccc4ccccc34)CC2)S/C1=C/c1cccs1	5	-13	28*	1
Cc1cc(OC(=O)c2c(C)cc(OC(=O)c3c(C)cc(O)cc3O)cc2O)cc(O)c1C(=O)O	69*	0	-1	0
COc1cc(/C=N/Nc2nnc3c(n2)[nH]c2ccccc23)ccc1O	14	-3	-1	4.6*
C=CCN1C(C(=O)OC)CN(Cc2cn(Cc3ccc(Cl)cc3)nn2)CCS1(=O)=O (centres undefined)	5	nt	nt	nt
C[C@@]12CC[C@H]3OC(=O)C=C3C1CC[C@@]13CC(CCC12)[C@](CO)(O[C@H]1O[C@H](CO)[C@@H](O)[C@H](O)[C@H]1O)C3 (some centres undefined)	-5	-1	2	1
CC1=C(SCc2ccccc2)C(=O)c2ccccc2C1=O	27	1	14	21*
CC(C)(C)OC(=O)N1CCCC(C(=O)Nc2cccc(C(=O)NCc3ccccc3)c2)C1 (centres undefined)	3	0	7	1
CCCc1cc(=O)oc2cc(C)cc(OCC(=O)NC3CCN(Cc4ccccc4)CC3)c12	-5	-7	-5	2
N#Cc1c(NC(=O)c2ccccc2Cl)n(Cc2ccccc2)c2nc3ccccc3nc12	90*	-2	32*	1
O=c1cc(-c2ccc(O)cc2)oc2c(-c3c(O)cc(O)c4c(=O)cc(-c5ccc(O)cc5)oc34)c(O)cc(O)c12	94*	-6	19	2
CCOC(=O)Cc1nnc(NC(=O)Nc2ccccc2)s1	35*	0	-9	0
C=CCn1cccc(C(=O)Nc2cc(OC)ccc2OC)c1=O	-5	-4	2	4.7*
O=C(O)Cn1c2c(c3ccccc31)CSc1ccc(Cl)cc1-2	58*	-1	5	4
CCOc1cc(/C=C2\SC(N)=NC2=O)ccc1O	-2	-5	-3	3
O=C(Nc1ccc(C(=O)O)cc1)/C(=C\C=C\c1ccccc1)NC(=O)c1ccccc1Cl	37*	-7	6	5.8*
